The source made the active and inactive calls.
Key:
[1] = tested on: Plasmodium falciparum Sir2 (PF13_0152, Sir2A); assay: Plasmodium falciparum Sir2A binding compounds – biochemical, small-molecule microarray, 635 nm fluorescence, primary screen (AID 1098); settings: fluorescence 635 nm, higher = more signal;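 note: score merges spot fluorescence intensity with its signal-to-noise ratio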
[2] = probe aDKK1 binding to arrayed compounds – biochemical, biotinylated probe, 635/667 nm fluorescence, primary screen (AID 1099); settings: small-molecule microarray, higher = more signal;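 note: score merges 667nm spot fluorescence with signal to noise across triplicate slides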
[3] = probe aCHRDL2 binding to arrayed compounds – biochemical, biotinylated probe, 635/667 nm fluorescence, primary screen (AID 1100); settings: small-molecule microarray, higher = more signal
[4] = change in splice reporter luminescence, either direction, cell-based, HEK293, spliceosome inhibition project, primary screen (AID 1101); settings: HEK293 splicing luciferase reporter, 24 h, higher = more signal, called active from +8 up or from −8 down;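 note: HEK293 cells carrying a splicing-competent luciferase reporter gene; test concentration not given here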
[5] = biological target: Fibroblast growth factor 10 (Homo sapiens) (UniProt O15520); assay: compounds binding fibroblast growth factor 10 – biochemical, small-molecule microarray, 635 nm fluorescence, primary screen (AID 1102); settings: FGF10 binding, fluorescence 635 nm, higher = more signal
[6] = tested on: glycogen synthase kinase-3 (GSK3A per assay name; protocol says GSK3B); assay: compounds binding glycogen synthase kinase-3 – biochemical, small-molecule microarray, 635 nm fluorescence, GSK3A, primary screen (AID 1103); settings: fluorescence 635 nm, higher = more signal; note: the record names both GSK3A and GSK3B
[7] = biological target: Epidermal growth factor receptor (Homo sapiens) (UniProt P00533); assay: compounds binding epidermal growth factor receptor – biochemical, small-molecule microarray, 635 nm fluorescence, primary screen (AID 1104); settings: EGFR binding, higher = more signal;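 note: score merges 667 nm emission intensity with spot signal to noise over triplicate slides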
[8] = biological target: Follistatin-related protein 3 (Homo sapiens) (UniProt O95633); assay: compounds binding follistatin-related protein 3 – biochemical, small-molecule microarray, 635 nm fluorescence, primary screen (AID 1105); settings: FSTL3 binding, higher = more signal;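 note: score merges emission near 667 nm and signal to noise per printed spot across three slides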
[9] = biological target: Dickkopf-related protein 1 (Homo sapiens) (UniProt O94907); assay: small molecules binding DKK1 protein – biochemical, small-molecule microarray, 635 nm fluorescence scan, primary screen (AID 1106); settings: higher = more signal;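 note: score merges emission near 667 nm with signal to noise over three replicate slides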
[10] = tested on: Inhibin beta A chain (activin A); assay: small molecules binding activin A – biochemical, small-molecule microarray, 635 nm fluorescence scan, primary screen (AID 1107); settings: INHBA, higher = more signal;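 note: mouse activin A protein probed at 4.33 µg/mL on printed slides; score merges bound-protein fluorescence near 667 nm with spot signal-to-noise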
[11] = tested on: Human papillomavirus type 1a protein E7 (residues 44-93); assay: small molecules binding HPV E7 44-93 – biochemical, small-molecule microarray, residues 44-93, 635 nm fluorescence, primary screen (AID 1108); settings: fluorescence 635 nm, higher = more signal;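 note: E7 fragment applied at 1 µg/mL in TBST for 1 h at 4 C; score combines spot fluorescence with its signal to noise ratio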
[12] = hepatitis C replication reporter changes, two-sided – Huh7 cells, luciferase reporter, HCV replication inhibitor project, primary screen (AID 1109); settings: Huh7 HCV replicon luciferase reporter, 48 h; higher = more signal;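 note: huh7 hepatoma cells harbouring a luciferase neomycin HCV replicon reporter; luciferase luminescence as measure of HCV replicon replication; test concentration not given here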
[13] = biological target: Left-right determination factor 2 (Homo sapiens) (UniProt O00292); assay: small molecules binding LEFTY2 protein – biochemical, small-molecule microarray, 635 nm fluorescence scan, primary screen (AID 1110); settings: higher = more signal
[14] = biological target: Calmodulin-1 (Homo sapiens) (UniProt P0DP23); assay: small molecules binding calmodulin-1 with EGTA – biochemical, small-molecule microarray, Cy5-labelled CALM1, profiling panel (AID 1111); settings: Cy5-CALM1 binding fluorescence, higher = more signal;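 note: labelled calmodulin applied in Tris saline Tween buffer holding calcium plus EGTA and DTT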
[15] = biological target: Calmodulin-1 (Homo sapiens) (UniProt P0DP23); assay: small molecules binding Ca-loaded calmodulin-1 – biochemical, small-molecule microarray, Cy5-labelled CALM1, plus calcium, artefact control for SMM control-protein annotation, profiling panel (AID 1112); settings: Cy5-CALM1 binding fluorescence, higher = more signal;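 note: score merges spot fluorescence with signal to noise from triplicate slides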
[16] = probe aWnt5a binding to arrayed compounds – biochemical, biotinylated probe, 635/667 nm fluorescence, primary screen (AID 1113); settings: small-molecule microarray, higher = more signal;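 note: score merges 667 nm fluorescence intensity with signal-to-noise per printed feature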
[17] = probe aShh binding to arrayed compounds – biochemical, biotinylated probe, 635/667 nm fluorescence, primary screen (AID 1114); settings: small-molecule microarray, higher = more signal;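 note: probe is biotin-labelled aShh protein from a stem cell growth factor screen; measures binding of labelled protein to compounds printed on the slide; score merges feature fluorescence at 667 nm with signal-to-noise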
[18] = probe aNog binding to arrayed compounds – biochemical, biotinylated probe, 635/667 nm fluorescence, primary screen (AID 1115); settings: small-molecule microarray, higher = more signal;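 note: probe is biotinylated aNog protein used at 0.15 µg/mL for 1 h at 4 C; z-score combines 667 nm fluorescence of each spot with its signal to noise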
[19] = biological target: Torsin-1A-interacting protein 1 (Homo sapiens) (UniProt Q5JTV8); assay: compound microarray binding of lysate hLAP1 – cell lysate, small-molecule microarray, COS7 lysate, 635/667 nm fluorescence, primary screen (AID 1116); settings: 635 nm fluorescence, higher = more signal
[20] = biological target: Alpha-bungarotoxin (Bungarus multicinctus) (UniProt P60615); assay: compounds binding labelled alpha-BTX control protein – biochemical, small-molecule microarray, Alexa647 label, 635/667 nm fluorescence, artefact control for SMM control protein annotation, profiling panel (AID 1117); settings: alpha-BTX-A647 binding fluorescence, higher = more signal
Alpha-bungarotoxin (Bungarus multicinctus), sequence (P60615 whole entry, looked up): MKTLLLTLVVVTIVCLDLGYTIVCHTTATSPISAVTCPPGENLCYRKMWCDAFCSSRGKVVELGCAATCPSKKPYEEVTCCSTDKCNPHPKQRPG

Fibroblast growth factor 10 (Homo sapiens), sequence (O15520 whole entry, looked up): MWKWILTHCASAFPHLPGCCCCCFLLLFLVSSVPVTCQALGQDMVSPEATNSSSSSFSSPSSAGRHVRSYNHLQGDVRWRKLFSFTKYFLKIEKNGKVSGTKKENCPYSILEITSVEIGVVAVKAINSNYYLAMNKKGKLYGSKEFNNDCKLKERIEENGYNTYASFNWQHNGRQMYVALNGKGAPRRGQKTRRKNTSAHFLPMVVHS
Torsin-1A-interacting protein 1 (Homo sapiens), sequence (Q5JTV8 whole entry, looked up): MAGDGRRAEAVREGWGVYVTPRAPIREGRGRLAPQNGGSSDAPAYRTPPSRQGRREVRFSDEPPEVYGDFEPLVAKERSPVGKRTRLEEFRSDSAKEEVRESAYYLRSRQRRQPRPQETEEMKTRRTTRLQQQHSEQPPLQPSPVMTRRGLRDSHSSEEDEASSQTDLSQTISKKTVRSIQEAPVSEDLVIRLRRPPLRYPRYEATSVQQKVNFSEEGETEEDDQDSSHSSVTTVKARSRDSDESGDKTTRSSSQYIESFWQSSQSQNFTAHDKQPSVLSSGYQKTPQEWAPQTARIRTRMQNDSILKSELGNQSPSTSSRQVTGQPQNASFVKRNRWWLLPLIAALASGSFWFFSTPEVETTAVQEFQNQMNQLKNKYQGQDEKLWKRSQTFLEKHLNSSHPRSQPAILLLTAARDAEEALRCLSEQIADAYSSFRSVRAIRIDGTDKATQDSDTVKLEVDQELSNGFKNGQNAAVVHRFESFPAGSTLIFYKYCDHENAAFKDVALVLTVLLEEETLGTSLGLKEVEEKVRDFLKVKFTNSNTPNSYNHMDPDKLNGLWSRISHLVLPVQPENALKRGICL
Dickkopf-related protein 1 (Homo sapiens), sequence (O94907 whole entry, looked up): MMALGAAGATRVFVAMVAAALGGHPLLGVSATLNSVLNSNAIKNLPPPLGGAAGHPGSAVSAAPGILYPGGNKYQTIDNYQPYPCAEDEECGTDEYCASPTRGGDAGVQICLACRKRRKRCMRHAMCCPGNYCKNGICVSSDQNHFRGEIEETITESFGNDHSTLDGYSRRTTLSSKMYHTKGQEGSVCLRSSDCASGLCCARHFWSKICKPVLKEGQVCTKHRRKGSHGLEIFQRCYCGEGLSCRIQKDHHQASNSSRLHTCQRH
Follistatin-related protein 3 (Homo sapiens), sequence (O95633 whole entry, looked up): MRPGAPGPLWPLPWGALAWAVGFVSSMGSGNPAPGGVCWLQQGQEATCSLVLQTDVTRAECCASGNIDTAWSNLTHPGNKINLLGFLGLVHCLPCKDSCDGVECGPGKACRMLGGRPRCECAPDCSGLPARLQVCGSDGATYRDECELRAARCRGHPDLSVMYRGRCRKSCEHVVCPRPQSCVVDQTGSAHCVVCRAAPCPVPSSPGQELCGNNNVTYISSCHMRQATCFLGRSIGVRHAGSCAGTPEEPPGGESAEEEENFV
Left-right determination factor 2 (Homo sapiens), sequence (O00292 whole entry, looked up): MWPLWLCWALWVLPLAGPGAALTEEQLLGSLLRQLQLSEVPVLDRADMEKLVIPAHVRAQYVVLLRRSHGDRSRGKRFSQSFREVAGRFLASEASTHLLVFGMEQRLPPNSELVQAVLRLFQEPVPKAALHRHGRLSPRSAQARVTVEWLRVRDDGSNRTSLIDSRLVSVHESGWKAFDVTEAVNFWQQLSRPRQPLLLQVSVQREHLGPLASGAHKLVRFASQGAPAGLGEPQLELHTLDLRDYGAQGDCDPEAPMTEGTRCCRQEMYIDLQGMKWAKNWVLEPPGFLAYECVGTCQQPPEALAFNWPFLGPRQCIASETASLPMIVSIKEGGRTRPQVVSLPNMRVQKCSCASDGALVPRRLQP
Epidermal growth factor receptor (Homo sapiens), sequence (P00533 whole entry, looked up): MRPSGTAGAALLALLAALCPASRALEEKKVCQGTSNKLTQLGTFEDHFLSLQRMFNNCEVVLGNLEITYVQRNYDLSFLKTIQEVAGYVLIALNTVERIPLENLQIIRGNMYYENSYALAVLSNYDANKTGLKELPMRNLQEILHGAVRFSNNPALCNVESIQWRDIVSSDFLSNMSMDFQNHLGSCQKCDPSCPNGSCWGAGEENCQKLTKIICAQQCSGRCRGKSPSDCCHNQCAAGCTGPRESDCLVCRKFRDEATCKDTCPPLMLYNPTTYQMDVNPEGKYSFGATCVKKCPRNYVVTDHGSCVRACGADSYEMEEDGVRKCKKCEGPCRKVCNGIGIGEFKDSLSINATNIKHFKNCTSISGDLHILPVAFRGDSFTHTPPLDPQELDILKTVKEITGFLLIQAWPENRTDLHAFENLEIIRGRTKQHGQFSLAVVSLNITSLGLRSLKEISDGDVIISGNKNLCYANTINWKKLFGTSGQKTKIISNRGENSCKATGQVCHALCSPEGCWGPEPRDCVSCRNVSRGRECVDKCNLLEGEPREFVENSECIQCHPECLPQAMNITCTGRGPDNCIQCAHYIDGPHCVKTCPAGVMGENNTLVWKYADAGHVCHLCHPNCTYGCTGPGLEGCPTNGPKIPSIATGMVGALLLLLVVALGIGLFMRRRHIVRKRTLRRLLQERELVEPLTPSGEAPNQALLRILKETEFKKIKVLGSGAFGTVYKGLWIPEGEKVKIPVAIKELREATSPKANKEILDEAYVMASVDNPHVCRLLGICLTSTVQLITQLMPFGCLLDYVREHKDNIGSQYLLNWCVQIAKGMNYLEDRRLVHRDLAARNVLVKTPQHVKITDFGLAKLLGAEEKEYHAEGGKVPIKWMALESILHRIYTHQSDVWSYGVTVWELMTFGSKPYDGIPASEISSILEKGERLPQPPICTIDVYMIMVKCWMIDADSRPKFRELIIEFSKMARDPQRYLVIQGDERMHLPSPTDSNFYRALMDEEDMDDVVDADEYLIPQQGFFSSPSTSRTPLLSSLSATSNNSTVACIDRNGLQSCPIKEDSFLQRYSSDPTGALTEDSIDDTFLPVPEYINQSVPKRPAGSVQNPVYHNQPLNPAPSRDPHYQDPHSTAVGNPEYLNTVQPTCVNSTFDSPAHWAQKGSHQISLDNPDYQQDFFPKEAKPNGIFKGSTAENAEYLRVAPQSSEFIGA

Compound | composite z-score [1] | composite z-score [2] | composite z-score [3] | z-score [4] | composite z-score [5] | composite z-score [6] | composite z-score [7] | composite z-score [8] | composite z-score [9] | composite z-score [10] | composite z-score [11] | z-score [12] | composite z-score [13] | composite z-score [14] | composite z-score [15] | composite z-score [16] | composite z-score [17] | composite z-score [18] | composite z-score [19] | composite z-score [20]
CC(C)CCC[C@@H](C)[C@H]1CC[C@@]2(C)C3=C(CC[C@]12C)[C@@]1(C)CC[C@H](OC(=O)CCl)C(C)(C)C1CC3 (stereo not given in full) | 0.346 | -0.0827 | -0.49 | 0.0767 (inactive) | 0.471 | 0.684 | 0.372 | 0.675 | 0.604 | 0.0773 | 0.637 | -0.143 | 0.448 | -0.0581 | -0.552 | 0.0115 | -0.424 | 0.0983 | 0.247 | 0.587
CC(C)C[C@@H]1NC(=O)[C@@]23C(=O)N[C@@H](Cc4ccccc4)C2[C@H](C)[C@@]2(C)O[C@H]2C3/C=C/C/C=C\CNC(=O)[C@H](Cc2ccccc2)NC1=O (stereo not given in full) | 0.608 | -0.117 | -0.417 | -0.639 (inactive) | 0.286 | 0.151 | 0.137 | 0.315 | 0.335 | 1.49 | -1.3 | -2.08 | 0.534 | -0.388 | -0.485 | -0.152 | -0.2 | -0.194 | 0.569 | 0.792
C=CCOC(=O)[C@H]1[C@@H]2C(=O)O[C@@H](c3ccccc3)[C@@H](c3ccccc3)N2[C@@H](c2ccc(OCCOC(=O)[C@H]3C[C@H]4C(=O)N5CCC[C@H]5C(=O)N4[C@H]3c3cccc(OCCO)c3)cc2)[C@]12C(=O)Nc1ccccc12 | 1.52 | -0.125 | 0.297 | -0.676 (inactive) | 0.795 | 1.31 | 0.649 | 0.978 | 0.732 | 0.186 | 1.05 | -1.01 | 0.427 | 0.384 | 0.0829 | -0.0607 | 0.263 | 0.228 | 0.925 | 1.64
COc1ccc([Si](C)(C)[C@@H]2[C@@H](CC(=O)N3CCC[C@H]3CO)O[C@]3(C(=O)N(Cc4ccc(N5CCC5=O)cc4)c4ccccc43)[C@H]2C)cc1 | 1.22 | 0.123 | 0.0655 | -0.473 (inactive) | 0.61 | 0.398 | 0.35 | 0.489 | 0.33 | 0.194 | 0.196 | -1.96 | 0.499 | 0.593 | 0.343 | -0.124 | 0.257 | 0.241 | 0.303 | 0.428
C=CCC(OC(C)=O)[C@@H]1[C@@H](N(Cc2cccc3ccccc23)C(=O)Cc2ccc(OC)cc2)c2cc(OCCCO)ccc2N1C(=O)Cc1ccc(OC)cc1 (stereo not given in full) | -0.247 | 0.199 | 0.373 | -0.768 (inactive) | -0.0161 | -0.45 | 0.015 | -0.134 | 0.0484 | 1.21 | -0.05 | 0.217 | 0.119 | -0.294 | 0.14 | -0.014 | -0.153 | 0.277 | -0.0539 | 0.476
C=C(CCCC)/C(=C/C[C@@H](OC(=O)c1ccncc1)c1ccc(OCCO)cc1)c1cnc2ccccc2c1 | 0.711 | 0.358 | 0.686 | -1.18 (inactive) | 1.24 | 0.633 | 1.15 | 1.53 | 1.68 | 1.8 | 0.602 | -1.3 | 0.737 | 0.0142 | -0.184 | -0.096 | 0.164 | 0.168 | -0.0621 | 3.3
CC(C)[Si](C#C[Si](C(C)C)(C(C)C)C(C)C)(O[C@H](C)c1cn([C@H](C)c2ccccc2)nn1)C(C)C | 0.366 | 0.106 | 0.351 | -1.8 (inactive) | 0.597 | 0.339 | 0.292 | 0.806 | 0.538 | -0.269 | 0.946 | 0.0537 | 0.188 | 0.242 | -0.479 | -0.131 | -0.138 | 0.444 | 0.245 | 0.833
COC(=O)c1c2oc(c1C(=O)OC)C(=O)N[C@@H](C(C)C)Cn1nncc1C1(CCCCC1)NC(=O)N[C@H](CO)CC2 | 1.54 | -0.212 | 0.0273 | -1.44 (inactive) | -0.0613 | -0.96 | -0.193 | -0.232 | -0.074 | 0.31 | -0.683 | 0.862 | -0.0834 | 0.401 | -0.102 | -0.148 | 0.0899 | -0.0207 | 0.368 | 1.29
CCOC(=O)C[C@H]1[C@H](OC(=O)Cc2ccc3c(c2)OCO3)[C@@H](NC(=O)c2ccc3ccccc3c2)c2cc(OCCCO)ccc2N1C(=O)c1ccc2ccccc2n1 | 0.114 | -0.0522 | -0.0322 | -3.47 (inactive) | 0.18 | 0.0646 | 0.118 | 0.161 | 0.121 | 0.0739 | -0.13 | -1.43 | 0.0822 | 1.05 | 0.691 | -0.124 | -0.0769 | -0.171 | 1.15 | 1.15
COc1ccc([Si](C)(C)[C@H]2[C@H](CCO)O[C@@]3(C(=O)N(Cc4ccc(N5C(=O)c6cccc7cccc5c67)cc4)c4ccccc43)[C@@H]2C)cc1 | 0.706 | 0.147 | 0.742 | -2.46 (inactive) | -0.0426 | -0.603 | -0.482 | -0.959 | -0.397 | 0.48 | 0.0848 | -4.78 | -0.385 | 1.57 | 1.28 | -0.129 | -0.138 | 0.467 | 0.18 | 1.05
C=C(CCCC)/C(=C/C[C@H](OC(=O)c1ccncc1)c1ccc(CO)o1)c1cnc2ccccc2c1 | 1.14 | 0.248 | -0.0775 | -0.964 (inactive) | 1.09 | 1.19 | 0.474 | 1.46 | 0.823 | 1.46 | 0.229 | -1.89 | 0.429 | 0.697 | 0.244 | -0.0236 | 0.0898 | 0.995 | 0.731 | 1.8

Reference: PubChem BioAssay
